{"source": "PubChem BioAssay (Tox21)", "note": "Calls of active or inactive are those of the source. The call rests on the fitted dose curve; in most records, active means well fitted curve in the direction sought with a large enough effect in the repeat runs; inconclusive means weak or mixed curves; inactive means flat fitted curve, though single readings scatter."}
{"assay": "qHTS assay to test for compound auto fluorescence at 590 nm (red) in HEK293 cells (AID 720679)", "settings": "red autofluorescence 540/590 nm; series mostly up to 91.3 µM", "description": "National Center for Advancing Translational Sciences [NCATS]\nNIH Chemical Genomics Center [NCGC]\nU.S. Environmental Protection Agency [EPA]\nNational Institutes of Environmental Health Sciences [NIEHS]\nNational Toxicology Program [NTP]\nU.S. Food and Drug Administration [FDA]\nCompound auto fluorescence often interferes with screening of the compound library against various biological targets and signaling pathways. Some of these compounds may have fluorophoric properties. Such properties may interfere with the assay outputs resulting in false positives and/or negatives. To decrease such complications and ensure the compound activities are relevant in terms of biological response, the Tox21 10K compound library was screened for auto fluorescence.\nFrom the fluorophores used as reporter signals in our screening assays, the auto fluorescence equivalencies of compounds against three fluorophores have been evaluated: Triamterene, Fluorescein and Rose Bengal sodium for blue, green and red fluorescence, respectively. The fluorescence intensities were measured using Excitation/Emission wavelengths at 405/460nm, 485/535nm and 540/590nm for blue, green and red labels, respectively. This assay includes the red fluorescence data.\nTox21 Assay Protocol Summary:\n2,000 HEK293 cells in 5 uL of culture medium containing 10% dialyzed FBS per well were dispensed into black wall/clear bottom 1536-well plates using a Multidrop Combi Dispenser (Thermo Scientific). The assay plates were incubated for 4-5 hr at 37C to allow cell attachment to the well bottom, followed by the transfer of 23 nL compound or DMSO vehicle by a pintool work station (Kalypsys, San Diego, CA). After the assay plates were incubated overnight at 37C and 5% CO2, fluorescence intensities in the assay plates were measured by an Envision (PerkinElmer, Shelton, CT) plate reader using three labels for measuring blue, green and red fluorescence at […] 460, 535 and 590nm respectively."}
{"molecule": "O=C(CCl)c1ccc(Cl)cc1Cl", "outcome": "inactive"}
{"molecule": "CCOC(=O)CBr", "outcome": "inactive"}
{"molecule": "COC(N)=O", "outcome": "inactive"}
{"molecule": "C=COC(C)=O", "outcome": "inactive"}
{"molecule": "CC(=O)C(C)(C)C", "outcome": "inactive"}
{"molecule": "CC(C)(Cl)[N+](=O)[O-]", "outcome": "inactive"}
{"molecule": "COP(=O)(OC)O/C(=C/Cl)c1cc(Cl)c(Cl)cc1Cl", "outcome": "inactive"}
{"molecule": "CNC(C)Cc1ccccc1OC", "note": "(stereo not given)", "outcome": "inactive"}
{"molecule": "O=C(CBr)OCc1ccccc1", "outcome": "inactive"}
{"molecule": "BrCCCCBr", "outcome": "inactive"}
{"molecule": "N#CCC#N", "outcome": "inactive"}
{"molecule": "[O-][Cl+]O", "outcome": "inactive"}
{"molecule": "c1cc2ccc3cccc4ccc(c1)c2c34", "outcome": "inactive"}
{"molecule": "S=C=NCc1ccccc1", "outcome": "inactive"}
{"molecule": "Cn1cc[n+](C)c1", "note": "(tested in a mixture with another compound)", "outcome": "inactive"}
{"molecule": "c1ccoc1", "outcome": "inactive"}
{"molecule": "Brc1ccc(Oc2ccccc2)cc1", "outcome": "inactive"}
{"molecule": "CCOP(=O)(OCC)O/C(=C/Cl)c1ccc(Cl)cc1Cl", "outcome": "inactive"}
{"molecule": "C=CC(=O)OC", "outcome": "inactive"}
{"molecule": "CCn1cc[n+](C)c1", "outcome": "inactive"}
{"molecule": "OCCCBr", "outcome": "inactive"}
{"molecule": "ClCCCCBr", "outcome": "inactive"}
{"molecule": "COc1ccc(-c2ccccc2)cc1NNC(=O)OC(C)C", "outcome": "inactive"}
{"molecule": "CCC(C)(NC(=O)c1cc(Cl)c(C)c(Cl)c1)C(=O)CCl", "note": "(stereo not given)", "outcome": "inactive"}
{"molecule": "O=C=Nc1ccc(Cl)cc1", "outcome": "inactive"}
{"molecule": "O=C(C(Cl)(Cl)Cl)C(Cl)(Cl)Cl", "outcome": "inactive"}
{"molecule": "Cc1ccc2ccccc2c1", "outcome": "inactive"}
{"molecule": "O=[N+]([O-])c1ccc(F)c([N+](=O)[O-])c1", "outcome": "inactive"}
{"molecule": "COc1nn(C(=O)NS(=O)(=O)c2ccccc2OC(F)(F)F)c(=O)n1C", "outcome": "inactive"}
{"molecule": "O=C(O)C1(c2ccc3c(c2)OC[C@H](Cc2ccc(-c4ccccc4)cc2)[C@H]3O)CCCC1", "outcome": "inactive"}
{"molecule": "CCCCCCCCCCOC(=O)c1ccccc1C(=O)OCCCCCCCCCC", "outcome": "inactive"}
{"molecule": "CCOC(=O)COc1cc(-c2nn(C)c(OC(F)F)c2Cl)c(F)cc1Cl", "outcome": "inactive"}
{"molecule": "CCCCOC(=O)c1ccccc1C(=O)OCc1ccccc1", "outcome": "inactive"}
{"molecule": "O=C(CBr)c1ccccc1", "outcome": "inactive"}
{"molecule": "COC1=CC(=O)O[C@@H](CCc2ccccc2)C1", "outcome": "inactive"}
{"molecule": "C=C(C#N)CCC#N", "outcome": "inactive"}
{"molecule": "O=S1OC[C@@H]2[C@H](CO1)[C@]1(Cl)C(Cl)=C(Cl)[C@@]2(Cl)C1(Cl)Cl", "note": "(stereo not given in full)", "outcome": "inactive"}
{"molecule": "C=CC(=O)NCNC(=O)C=C", "outcome": "inactive"}
{"molecule": "CCCN(CC1CC1)c1c([N+](=O)[O-])cc(C(F)(F)F)cc1[N+](=O)[O-]", "outcome": "inactive"}
{"molecule": "CCOP(=S)(Oc1ccc([N+](=O)[O-])cc1)c1ccccc1", "note": "(stereo not given)", "outcome": "inactive"}
